Hit rate of the full screen: of about 2,200 compounds, about 1,200 (55%) were called active. So high a share suggests a set chosen from earlier hits. This is one part of the list. A number with no mark means an inactive call. No cut-off is given here; in the data, nearly all actives have IC50 up to about 92 µM.
Assay: counter assay for TAg ATPase ADP read-out – biochemical, ADP-Hunter, fluorescence, counter-screen (AID 2501);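 note: purified T antigen ATPase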;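 for inhibition: 0% = enzyme with vehicle and 100% = reference inhibitor wells; higher means more inhibition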
Details: series mostly up to 100 µM; inhibition: at the top concentration

| SMILES | inhibition | IC50 |
| --- | --- | --- |
| Nc1ccccc1-c1nc2ccccc2s1 | -0.48% |  |
| O=C(CCSc1ccccc1)Nc1ncccn1 | 19.5% |  |
| O=C1CCCC(O)=C1C=Nc1ccc(O)cc1 |  | 4.6 µM (active) |
| Cc1ccc2c(cnn2C(=O)CCC(=O)NCc2ccccc2Cl)c1 | -16% |  |
| CCOc1cc(N2CCOCC2)c(OCC)cc1NS(=O)(=O)c1ccc(Cl)s1 |  | 6.56 µM (active) |
| CCn1cnc2cc(NCc3ccc(N(C)C)cc3)ccc21 |  | 10.5 µM (active) |
| COc1cc(-c2nnc(SCc3cc(=O)oc4cc(O)c(O)cc34)o2)cc(OC)c1OC |  | 11.6 µM (active) |
| Oc1ccc(/C=N/NC(=S)NCC2CCCO2)cc1 (centres undefined) |  | 2.58 µM (active) |
| O=C(C1=C[C@H](C2CCCCC2)C[C@H](OCCCCO)O1)N1CCN(Cc2ccc3c(c2)OCO3)CC1 | -36% |  |
| COC1=CC(=O)C(O)=C(CCCCCCC/C=C/CCCCCCCC2=C(O)C(=O)C=C(OC)C2=O)C1=O | -44.9% |  |
| COc1cc(/C=N/NC(=O)C2COc3ccccc3O2)ccc1O (centres undefined) |  | 3.2 µM (active) |
| CC(=O)CSc1nc(C(F)(F)F)cc(=O)n1-c1ccccc1 | 7.63% |  |
| O=C1/C(=C\c2ccc(O)c(O)c2)N=C2CCCCCN12 |  | 4.83 µM (active) |
| Nc1ccc2nc(CCCCCCc3nc4ccc(N)cc4[nH]3)[nH]c2c1 |  | 2.36 µM (active) |
| Nc1nc2ccc(N3CCOCC3)cc2s1 |  | 3.09 µM (active) |
| O=c1cc2oc3cc(O)c(O)cc3c(-c3ccccc3[N+](=O)[O-])c-2cc1O |  | 7.23 µM (active) |
| Cn1c(SCC(=O)c2cc(Cl)c(Cl)s2)nnc1-c1ccco1 | 16% |  |
| CCNC(=S)Nc1cc(OCC)c(N2CCOCC2)cc1OCC |  | 4.1 µM (active) |
| CC12CCC(C/C1=N/O)C2(C)C (centres undefined) | -1.49% |  |
| Cc1c(N=C2NC(=O)/C(=C/c3ccc(O)cc3)S2)c(=O)n(-c2ccccc2)n1C |  | 10 µM (active) |
| Cc1c(C=NCCOCc2ccccc2)cnn1C | -11.4% |  |
| COc1cc(/C=N/NC(=O)c2c(-c3ccccc3)noc2C)ccc1O |  | 4.78 µM (active) |
| COCCN=C1Sc2nc3c(C)cccc3cc2CN1Cc1ccco1 |  | 13.7 µM (active) |
| O=C(O)C(Cc1ccccc1)N1C(=O)/C(=C/C=C/c2ccco2)SC1=S (centres undefined) | -0.25% |  |
| O=C1NN(c2ccccc2)C(=O)/C1=C/c1ccc(-c2ccc(Cl)c(C(=O)O)c2)o1 |  | 13.7 µM (active) |

| SMILES | inhibition | IC50 |
| --- | --- | --- |
| COc1cc(/C=N/N=C(\N)c2nonc2N)ccc1O |  | 4.89 µM (active) |
| CN(C)c1ccc(NC(N)=S)cc1 |  | 3.1 µM (active) |
| CCOc1ccc(OCCC(=O)OCC(=O)N2CCN(S(=O)(=O)c3ccc(C)cc3)CC2)cc1 |  | 10.1 µM (active) |
| Cc1ccc(CN2CCN(Cc3cn[nH]c3-c3cccc(F)c3)CC2CCO)o1 (centres undefined) | 6.69% |  |
| O=C1OCC/C1=C\c1ccc(O)cc1 |  | 7.82 µM (active) |
| COc1cc(NC(=O)COc2ccccc2C)ccc1NC(=O)c1ccco1 | -3.52% |  |
| O=C(CC1SC(=O)N(c2ccccc2)C1=O)Nc1cccc2ccccc12 (centres undefined) | 13.9% [at 50 µM] |  |
| Oc1ccc(Nc2nc(N3CCCC3)c3ccccc3n2)cc1 |  | 4.06 µM (active) |
| COC1=C/C(=C/c2c(N)n3nc(CC(=O)N4CCCCC4)sc3nc2=O)C=CC1=O |  | 7.89 µM (active) |
| N#C/C(=C\c1ccc(O)c(O)c1)C(=O)N1CCc2ccccc21 |  | 9.2 µM (active) |
| CCOc1cc2[nH]c(=O)n(Cc3ccc(C(=O)NCCCN4CCCC4=O)cc3)c(=O)c2cc1OCC | 5.15% |  |
| CN1CSC2=C(C#N)C(c3cccc(OCc4ccccc4)c3)CC(=O)N2C1 (centres undefined) |  | 21.8 µM (active) |
| COc1cc(-c2nc3cccc(C)n3c2NCC2CCCO2)ccc1O (centres undefined) |  | 41.9 µM (active) |
| O=C(NCc1ccc(F)cc1)C(=O)NCC1OCCN1S(=O)(=O)c1cccs1 (centres undefined) | -39.5% |  |
| Cn1c(CCN2CCCCCC2)nc2cc(NC(=O)Nc3ccccc3)ccc21 | -5.15% |  |
| CN(C)c1ccc(NC(=O)CCN2CCN(c3ccccn3)CC2)cc1 |  | 4.88 µM (active) |
| CN1CCN(S(=O)(=O)c2ccc3c(c2)NC(=O)C2CCCN32)CC1 (centres undefined) | -7.97% |  |
| COc1cc(/C=N\Nc2cc(=O)n(C)c(=O)n2C)ccc1O |  | 4.97 µM (active) |
| CCOc1c(Br)cc(CNc2ccc(N3CCOCC3)cc2)cc1OC |  | 6.04 µM (active) |
| COc1ccc(NC(=O)c2c(Cl)cnn2C)c(C)c1 | -1.21% |  |
| Nc1c(-c2ccccc2)c(CN2CCOCC2)nn1-c1ccc(F)cc1 | -7.99% |  |
| O=c1c2c3c(sc2n2c(=S)[nH]nc2n1-c1ccccc1)CCC3 |  | 18.4 µM (active) |
| O=S(=O)(c1cccs1)N1CN(CC2CCCO2)c2nc3ccccc3nc21 (centres undefined) | 12.7% |  |
| Oc1ccc(/C=C/c2cc(O)cc(O)c2)cc1 |  | 11.3 µM (active) |
| CCOc1ccc(C(=O)CSCC(=O)O)cc1 | 4.18% |  |

| SMILES | inhibition | IC50 |
| --- | --- | --- |
| Nc1ccc(-c2nc3c(Cl)c(N)ccc3[nH]2)cc1 |  | 3.24 µM (active) |
| Cc1cc(SCC(=O)N/N=C/c2ccc(O)c(O)c2)nc2ccccc12 |  | 5.75 µM (active) |
| CNC(=S)NNC(=O)c1cc(C(C)(C)C)nn1Cc1ccc(F)cc1 | 26.2% [at 50 µM] |  |
| COc1ccc(C(=O)Nc2ccc3c(c2)CCCN3C(=O)c2cccs2)c(OC)c1 | 3.63% |  |
| COc1cc(/C=N/N=C2/C(=O)Nc3ccccc32)cc(OC)c1O |  | 5.67 µM (active) |
| O=[N+]([O-])c1ccc(N2CCN(c3ccc(O)cc3)CC2)cn1 |  | 5.49 µM (active) |
| O=C1OC(c2ccc(Cl)cc2)=N/C1=C\C=C\c1ccco1 | 16.1% |  |
| CN(Cc1ccco1)S(=O)(=O)c1nnc(NC(=O)c2cccc(Cl)c2)s1 | -22.5% |  |
| COc1cc(/C=N\NC(=O)CNC(=O)c2cccc([N+](=O)[O-])c2)ccc1O |  | 2.18 µM (active) |
| C(=Nc1ccc(Nc2ccccc2)cc1)c1ccc2ccccc2c1 |  | 6.4 µM (active) |
| CCCCOC(=O)Nc1ccc(N(C)C)cc1 |  | 4.65 µM (active) |
| O=C1NC(=Nc2ccc(O)cc2)S/C1=C\C=C\c1ccco1 |  | 3.48 µM (active) |
| COc1ccc(N(CC(=O)NCCc2cccc(C)c2)S(=O)(=O)c2c(C)noc2C)cc1 | -11.9% |  |
| O=S(=O)(c1ccc(NC(=S)N/N=C/c2ccc(O)c(O)c2)cc1)N1CCOCC1 |  | 5.94 µM (active) |
| COC(=O)c1[nH]c2ccc(Br)cc2c1NC(=O)Oc1ccccc1 | 22.8% |  |
| COC(=O)C1=C(O)/C(=C\c2ccc(O)c(OC)c2)N=C1C |  | 3.81 µM (active) |
| O=S(=O)(Nc1c(O)ccc2ccccc12)c1ccc(F)cc1 | -3.43% |  |
| CCCc1cc(=O)oc2cc(C)c(CN3CCCC3)c(O)c12 | -145% |  |
| CCOc1cc(/C=C2\C(=O)NN(c3ccccc3)C2=O)cc([N+](=O)[O-])c1O |  | 6.78 µM (active) |
| O=c1c2ccccc2sn1-c1cc(S(=O)(=O)N2CCOCC2)ccc1N1CCCC1 |  | 12.5 µM (active) |
| COc1cccc2c(=O)n(CC(=O)Nc3ccccc3F)ccc12 | -11.2% |  |
| COC(=O)Cc1cc(=O)n(-c2nc3ccccc3s2)[nH]1 | 24.2% |  |
| C=CCN(c1ccc(C(=O)Nc2cccc([N+](=O)[O-])c2)cc1)S(C)(=O)=O | -6.02% |  |
| O=C(c1ccc([N+](=O)[O-])cc1)N1CCN(c2cccc3[nH]ccc23)CC1 |  | 8.91 µM (active) |
| NC(=O)c1ccsc1NC(=O)C1CCN(S(=O)(=O)c2cccs2)CC1 | 2.13% |  |

| SMILES | inhibition | IC50 |
| --- | --- | --- |
| Cc1cccc(-c2ncc(CN3CCCC(CO)(Cc4ccccc4C)C3)cn2)c1 (centres undefined) | 10.8% |  |
| CCN(CC)c1ccc(NC(=O)CSc2nnc(N)s2)cc1C |  | 8.65 µM (active) |
| Cc1cc(C)c2c(=O)n(CC(=O)N3CCC(N4CCCCC4)CC3)sc2n1 | 26.1% |  |
| CN(C(=O)COC(=O)CNC(=O)CNC(=O)c1ccc(Cl)cc1Cl)c1ccccc1 | 16.9% |  |
| CCCC(=O)O[C@]1(C(=O)CO)CC[C@H]2[C@@H]3CCC4=CC(=O)CC[C@]4(C)[C@H]3[C@@H](O)C[C@@]21C | 23.6% |  |
| O=C(CN1C(=O)/C(=C\c2ccco2)SC1=S)Nc1ccc(O)cc1C(=O)O | 16.6% |  |
| COc1ccc([C@@H]2[C@@H]3C(=O)N(C(C)(C)C)C(=O)[C@@H]3[C@]3(C)C(=O)N(c4ccc(C)cc4)C(=O)N23)cc1 | -0.13% |  |
| N#CCCn1nc(-c2ccc(Br)cc2)cc1Nc1ccccc1NC(=O)C(F)(F)F | 0.34% |  |
| COC(=O)c1sc2nc(-c3ccco3)ccc2c1N | 22.9% |  |
| Cc1ccc(C2C=NN(c3ccccc3)C2=O)cc1 (centres undefined) |  | 12.2 µM (active) |
| CC1=NN(c2nc(-c3ccccc3)cs2)C(=O)C1 |  | 56 µM (active) |
| Cc1cc(C)c2c(=O)n(CC(=O)Nc3cccc(Cl)c3C)sc2n1 | -7.59% |  |
| c1coc(-c2nnc3sc(Cc4cccs4)nn23)c1 | 6.69% |  |
| CCOC(=O)/C=C/C(=O)OCC(=O)NCc1ccccc1 | -8.77% |  |
| Oc1cnn(-c2ccccc2)c1 |  | 7.63 µM (active) |
| COc1ccc(CNS(=O)(=O)c2ccc(F)c(C(=O)Nc3ccc(OC)cc3)c2)cc1 | 4.99% |  |
| Cc1cc(C)c(S(=O)(=O)Nc2ccc(O)cc2)cc1C |  | 12.1 µM (active) |
| OC1CN=C2CCCc3c2n(c2ccc(Cl)cc32)C1 (centres undefined) | -12.8% |  |
| Oc1ccccc1C(=S)N1CCCCCC1 |  | 13.9 µM (active) |
| CNc1n[nH]c(=S)s1 |  | 92.7 µM (active) |
| COc1ccccc1N1CSC2=C(C#N)C(c3ccc(SC)cc3)CC(=O)N2C1 (centres undefined) |  | 27.8 µM (active) |
| Cc1nc2ncccn2c1-c1csc(Nc2ccc(N(C)C)cc2)n1 |  | 7.2 µM (active) |
| CN(C)c1ccc(NC(=O)CN2CCN(CC(=O)Nc3ccc(F)cc3)CC2)cc1 |  | 9.6 µM (active) |
| COCCNC(=O)C(=O)Nc1ccc(Cl)cc1C | -0.65% |  |
